The text below walks through data of PubChem BioAssay (NCATS).

Active and inactive are the calls of the source. Entries that show only a call come without a potency. Calls follow the shape of the dose curve; as a rule, active = well fitted inhibition curve with a large enough effect; inconclusive = small, poorly fitted or top-dose-only effect; inactive = no such curve, though single readings can be large or run the other way.

The assay in a line: qHTS assay for measurement of the activity of small molecule inhibitors on Zika virus induced Caspase-3 activity in human astrocytoma cells (AID 1224859). To be noted: SNB-19 ZIKV-induced caspase-3/7, luminescence, 6 h; series mostly up to 45.7 µM. The text has this:
National Center for Advancing Translational Sciences [NCATS]
Johns Hopkins University School of Medicine
Increase in the Caspase-3 activity indicates an activation of apoptosis cell death pathway caused by Zika virus infection in certain types of neuronal cells including human neural progenitor cells (hNPCs), astrocytes, and astrocytoma cell line (SNB-19). This cell-based caspase-3 activity assay measures the increased caspase-3 activity in the astrocytoma cell line (SNB-19) after a 6-hour Zika virus infection with a luminescence readout. A decrease in the luminescence signal in this assay by small molecule treatment indicates an inhibitory effect of that small molecule on the Zika virus induced caspase-3 activity that may correlate with its effect on reduction of Zika virus caused cell death.
The medium for SNB-19 cells is composed of RPMI 1640 (ATCC, Cat.# 30-2001), 10% fetal bovine serum (FBS) (GE healthcare Life Sciences, Cat.# SH30071.03), and 1% Pen/Strep (Gibco, Cat.# 15140-122). A Caspase-Glo 3/7 assay kit (catalog number G8092; Promega, Madison, WI) was used to detect caspase-3 activity induced by Zika virus infection in human cells. The reagent mixture was reconstituted as described in the protocol from the manufacturer. Polystyrene tissue culture treated and PDL coated white plates were obtained from Greiner Bio-One (Monroe, NC). Cells were seeded in 384- or 1536-well assay plates and cultured at 37 C with 5% CO2 for 16 to 20 hours. The typical cell seeding density in the 1536-well plate assay is 250 cells/well in 3ul medium for SNB-19 cells in tissue culture treated plates. Compounds were added to cells and incubated for one hour before addition of ZIKV solution to cells (2 FFU/cell). After incubation at 37 C with 5% CO2 for 6 hours, the reagent mixture of Caspase-Glo 3/7 assay kit was added to each well, followed by incubation at room temperature for 30 minutes. The luminescence intensity of the assay plates was measured using a ViewLux plate reader (PerkinElmer). Data were normalized by using the cell-containing wells without ZIKV as a negative control (0% induction of caspase 3/7 activity) and wells containing ZIKV infected cells (Caspase-3 activity induced) as a positive control (100% induction of caspase 3 activity). The percentage inhibitions of the increased Caspase-3 activity by small molecule inhibitors were then calculated.
For orientation: qHTS replaces the single test concentration by a dilution series.
As for `Cc1ccc(CN2CCNCC2)cc1NC(=O)CNc1ccc(F)c(F)c1`, the Potency entry was “inactive”. `CC(C)c1cnn2c(NCc3ccccc3)cc(N[C@@H](CO)[C@H](O)CO)nc12`: the Potency entry was “inactive”. On to `COC(=O)[C@]12CCC(C)(C)C[C@@H]1[C@@H]1C(=O)C=C3[C@@]4(C)C=C(C#N)C(=O)C(C)(C)[C@@H]4CC[C@@]3(C)[C@]1(C)CC2`, for which the Potency entry was “inactive”.

With `CN1CCC(CNc2ccc3ncc(-c4cccc(OC(F)(F)F)c4)n3n2)CC1`, the Potency entry was “inactive”. For the compound `COc1ccc(F)c(F)c1C(=O)c1cnc(NC2CCN(S(C)(=O)=O)CC2)nc1N`, the Potency result was “inactive”. On to `Cc1c(Cn2c(C)nc3c(C(=O)O)cc(N4CCOCC4)cc32)cccc1C(F)(F)F`, for which the Potency entry was “inactive”. For the compound `COc1cc2c(NC3CCN(C(C)C)CC3)nc(C3CCCCC3)nc2cc1OCCCN1CCCC1`, the Potency result was “inactive”. Consider `COc1cc2c(Oc3ccc(-c4cnc(Nc5ccc(F)cc5)n(C)c4=O)cc3F)ccnc2cc1OCCCN1CCOCC1`, for which the Potency entry is “inactive”. As for `C=C1C(=CC=C2CCC[C@]3(C)[C@@H]([C@H](C)C=C[C@H](C)C(C)C)CC[C@@H]23)C[C@@H](O)C[C@@H]1O`, the Potency result was “inactive”. Consider `Cn1c2ccccc2c2c3c(c4c5ccccc5n(CCC#N)c4c21)CNC3=O`, for which the Potency result is “inactive”. In the case of `Cc1[nH]nc2ccc(-c3cncc(OC[C@@H](N)Cc4ccccc4)c3)cc12`, the Potency result is “inactive”.

Regarding `O=C(O)c1ccc2c(c1)nc(Nc1cccc(Cl)c1)c1ccncc12`, the Potency entry is “inactive”.

On to `CC(=O)Nc1sc2c(c1-c1nc3ccccc3s1)CNC2`, for which the Potency result was “inactive”. Take `Cc1cc(Nc2ncnc3ccc(-c4ccc(CNCCS(C)(=O)=O)o4)cc23)ccc1Oc1ccn2ncnc2c1`: the Potency entry was “inactive”. As for `COc1ccc(-c2cc3c(C)nc(N)nc3n(C3CCC(OCCO)CC3)c2=O)cn1` (stereo not given), the Potency result is “inactive”. For `CN[C@H]1CCc2cc(OC)c(OC)c(OC)c2-c2ccc(OC)c(=O)cc21` the value was “inactive”; for `Cc1coc2c1C(=O)C(=O)c1c-2ccc2c1CCCC2(C)C`, “inactive”; for `C=CC(=O)Nc1cccc(Oc2nc(Nc3ccc(N4CCN(C)CC4)cc3)ncc2Cl)c1`, “inactive”. `COc1cc(Nc2ncc(F)c(Nc3ccc4c(n3)N(COP(=O)(O)O)C(=O)C(C)(C)O4)n2)cc(OC)c1OC`: the Potency result was “inactive”. On to `Cc1ccc(S(=O)(=O)Nc2cc(Cl)ccc2C(=O)Nc2nc(-c3ccccc3)cs2)cc1`, for which the Potency entry is “inactive”. As to `CN1CCN(c2ccc3nc(-c4c(N)c5c(F)cccc5[nH]c4=O)[nH]c3c2)CC1`, the Potency result was “inactive”. Next, `Cc1cccc(C=NNc2cc(N3CCOCC3)nc(OCCc3ccccn3)n2)c1`: “inactive”.

With `C[C@@]12O[C@@H](C[C@]1(O)CO)n1c3ccccc3c3c4c(c5c6ccccc6n2c5c31)CNC4=O`, the Potency result was “inactive”. For the compound `CCn1cc(-c2ccnc3[nH]c(-c4cccc(CN(C)C)c4)cc23)c(-c2ccc(NC(=O)N(C)C)cc2)n1`, the Potency result is “inactive”. For the compound `Cc1cn(-c2cc(NC(=O)c3ccc(C)c(Nc4nccc(-c5cccnc5)n4)c3)cc(C(F)(F)F)c2)cn1`, the Potency entry is “inactive”. For `Cc1cc(Nc2cc(N3CCN(C)CC3)nc(Sc3ccc(NC(=O)C4CC4)cc3)n2)n[nH]1` the value was “inactive”; for `CCN(CC)CCCCNc1ncc2cc(-c3cc(OC)cc(OC)c3)c(NC(=O)NC(C)(C)C)nc2n1`, “inactive”; for `CC(C)c1noc(N2CCC(COc3ccc(-c4ccc(S(C)(=O)=O)cc4)nc3)CC2)n1`, “inactive”. On to `COc1cc(C)c(Sc2cnc(NC(=O)c3ccc(CNC(C)C(C)C)cc3)s2)cc1C(=O)N1CCN(C(C)=O)CC1` (stereo not given), for which the Potency result is “inactive”. Consider `c1cc(-c2cnn3cc(-c4ccc(OCCN5CCCCC5)cc4)cnc23)ccn1`, for which the Potency entry is “inactive”. Next, `O=C(O)C1(Cc2cccc(Nc3nccs3)n2)CCC(Oc2cccc(Cl)c2F)CC1` (stereo not given): “inactive”. For `COc1cccc2nc(-c3cccs3)nc(NN3C(=O)C=C(C)C3=O)c12`, the Potency entry is “inactive”. Consider `Cc1cc(C(=O)N2CCN(c3cccc(Cl)c3)CC2)n(-c2ccccc2)n1`, for which the Potency entry was “inactive”.

`NC(=O)Nc1cc(-c2cccc(F)c2)sc1C(=O)N[C@H]1CCCNC1`: the Potency entry was “inactive”. Consider `CNC(=O)CN1CCC(Oc2cc3c(Nc4cccc(Cl)c4F)ncnc3cc2OC)CC1`, for which the Potency entry was “inactive”. For `Nc1ccc(S(=O)(=O)Nc2ncccn2)cc1` the value was “inactive”.

With `CC1COC2(CCN(c3nc(=O)c4cc(C(F)(F)F)cc([N+](=O)[O-])c4s3)CC2)O1` (stereo not given), the Potency result was “inactive”. With `C=CC(=O)Nc1cc2c(Nc3ccc(F)c(Cl)c3)ncnc2cc1C#CC(C)(C)N1CCN(C)CC1`, the Potency result was “inactive”.

In the case of `CNC(=O)c1nn(C)c2c1C(C)(C)Cc1cnc(Nc3ccc(N4CCN(C)CC4)cc3)nc1-2`, the Potency result was “inactive”.

On to `O=C(NCCCNc1nc(Nc2cccc(NC(=O)N3CCCC3)c2)ncc1I)c1cccs1`, for which the Potency entry is “inactive”.
